SMILES strings stand for the structures. The panel holds about 83,000 compounds, 20% with a hit somewhere; the sample as a whole holds those more often.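 Activity criterion: percent growth below 10, measured after cells in 96-well plates were exposed to a single compound concentration for 48 hours.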 A number with no mark means an inactive call. Active and inactive are the calls of the source.

The test system of the test is SR leukemia. In words: NCI-60 one-dose screen, 48 h (100 = growth as untreated, 0 = no growth, -100 = all killed). To be noted: 10 µM unless noted. The method, then: Growth inhibition of the SR human tumor cell line is measured as a screen for anti-cancer activity. Cells are grown in 96 well plates and exposed to the test compound for 48 hours. Compounds are tested at a single concentration, which is 10^-5 M for most compounds. The reported endpoint is percent growth (GI% or GIPRCNT), where numbers from 0 - 100% represent growth inhibition, and numbers from -100% - 0 represent cell death. For example, a value of 40 represents 60% growth inhibition. A value of 0 means no net growth occurred over the course of the experiment. A value of -40 indicates 40% of cells at the beginning of the experiment died by the end of the experiment. A value of -100 means all cells are dead at the end of the experiment.
NCI-60 Human Tumor Cell Lines Screen was performed using the standard one-dose NCI protocol, which is described in more detail at https://dtp.cancer.gov/discovery_development/nci-60/default.htm.
Compounds with GIPRCNT values below 10 were considered active. Activity score was based on GIPRCNT using the following formula: […]
Score is 0 for GIPRCNT values of 100 or above, 50 for GIPRCNT values of 0, and 100 for GIPRCNT values of -100.
With `O=C(O)c1ccc(-c2nn(-c3ccc(C(=O)O)cc3)cc2CNc2ccc(Br)cc2)cc1`, the growth was 107%.
Then `C[C@H]1C[C@@H](n2cnc3c(N)nccc32)[C@H](O)[C@@H]1O`, with -54.1% (active).
For `COC1=CC(c2ccc[nH]2)=N/C1=C\c1[nH]c(C)c(C(=O)CCCCC(=O)NC(C)(C)C)c1C`, the growth is 83.4%.
As for `NCCCOc1cc2ccccc2cc1C(=O)Nc1ccc(Cl)cc1OC(=O)c1cc2ccccc2cc1OCCCN`, the figure is -47.5% (active); as for `O=C(Nc1ccc(-n2cc(-c3ccncc3)c(-c3ccc(Cl)c(O)c3)n2)cc1)Nc1ccc(Cl)c(C(F)(F)F)c1`, -10.6% (active).
As for `Cn1c2ccccc2c2ccccc21`, the figure is 87.6%.
As for `COc1ccc(Nc2c3ccccc3nc3ccccc23)cc1`, the figure is 1.46% (active); as for `CC(C)OCC1CO1` (stereo not given), 102%.
Turning to `Nc1ccc(N=Nc2ccccc2)c2cc(S(=O)(=O)O)ccc12`, the growth is 95.8%.
Take `CCCCCCCCCCCCc1ccc([N+](CC)(CC)CC)cc1`: the growth is 32.4%.
Then `CCOC(=O)C1=C(C(F)(F)F)NC(=O)NC1CN1C(=O)c2ccccc2C1=O` (stereo not given), with 5.85% (active); and `CSC1=Nc2c(c(C)c(-c3ccccc3)n2CCCCl)C2=NC(=O)CN12`, with 12.8%; and `O=C1C=C(OCC=C(C(F)(F)F)C(F)(F)F)c2ccccc2C1=O`, with -19.7% (active).
For `NNC(=O)CNc1ccc2ccccc2c1`, the growth was 55%.
As for `CC(=O)N1N=C(c2ccc(Cl)cc2)CC1c1cn(-c2ccccc2)nc1-c1ccc([N+](=O)[O-])cc1` (stereo not given), the figure is 120%; as for `CCCCCN1CCN(C(CC(=O)c2ccccc2)C(=O)c2ccccc2)CC1` (stereo not given), 0.154% (active); as for `O=C(c1ccccc1)c1ccccc1-c1ccccc1`, 19.2%.
Then `CC(C)OC(=O)Nn1cnc2ccccc21`, with -48% (active).
`CCCCCc1ccnc(CC(=O)c2ccc(OC)cc2)c1`: the growth is 91.5%.
As for `O=C(N/N=C/c1cc(Cl)ccc1O)C(=O)N/N=C/c1cc(Cl)ccc1O`, the figure is 51.3%.
Then `Cc1nc2ccccc2c(=O)n1-c1cccc(OCc2cn(-c3cccc(O)c3)nn2)c1`, with 86.3%.
In the case of `COc1ccc2cn3c4ccc(O)cc4[nH]c(=O)c3c2c1`, the growth was 16.1%.
`CNc1ccc(Nc2ccc(S(=O)(=O)O)cc2)c2c1C(=O)c1ccccc1C2=O`: the growth was 99.7%.
As for `CCOc1nc(-c2ccccc2)cc2c(O)c(C(=O)N/N=C/c3ccccc3O)[nH]c(=O)c12`, the figure is 28.2%; as for `CCCCCCCCCCCCCCCCNC(=S)N/N=C/c1ccc(O)cc1O`, 41.2%.
As for `Ic1ccc(SSc2ccc(I)cc2)cc1`, the figure is 60.6%.
On to `O=C(Nc1ccccc1)Nc1ccc(Nc2ncnc3sc4c(c23)CCCC4)cc1`, for which the growth was 97.9%.
Then `FC(F)(F)c1cccc(-c2[nH]ncc2-c2nnnn2-c2ccccc2)c1`, with 25.6%; and `CCn1cnc(C[C@H](NC(=O)[C@@H](NC(=O)Nc2cc(C(F)(F)F)cc(C(F)(F)F)c2)C(C)(C)C)C(=O)OC)c1`, with -38.1% [100 µM] (active); and `COc1ccc(-c2nc(SCC(C)C)nc(Nc3ccc(C(=O)O)cc3)c2C#N)cc1`, with 82.5%.
As for `O=Nc1c(-c2c(O)[nH]c3cc(Br)ccc23)[nH]c2ccccc12`, the figure is -40.5% (active); as for `COc1ccc2c(c1)/C(=C1/S/C(=N/c3nnc(C)s3)NC1=O)C(=O)N2Cc1ccc(Br)cc1`, 55%.
Then `CC(=O)OC1/C=C\CC/C=C\C1` (stereo not given), with 104%; and `CC(O)c1cc[cH-]c1.[Fe+2].c1cc[cH-]c1` (stereo not given), with 90.2%; and `COc1ccccc1Nc1nnc(COc2ccc(CNC(=O)CCCC/C=C/C(C)C)cc2OC)o1`, with 76.1%.
In the case of `CC[C@H](Nc1ncnc2nc[nH]c12)c1nc2cccc(NCc3ccc(C(=O)NO)nc3)c2c(=O)n1-c1ccccc1`, the growth was 11.6%.
As for `CCC(C)CC(N)O` (stereo not given), the figure is 105%; as for `COc1ccc(-c2nnc(SCC(=O)Nc3ccc(C(=O)/C=C/c4cc(OC)c(OC)c(OC)c4)cc3)n2-c2ccccc2)cc1OC`, 75% [100 µM]; as for `COC(=O)[C@@H]1[C@H](O)[C@H](C)[C@H](O)[C@H](C)/C=C\C=C(C)C(=O)Nc2c(C)c(OC(C)=O)c3c(c2O)C(=O)C(C)=C2OCOC(=C23)C(C)=C[C@@](C)(O)[C@H](O)[C@@H](C)[C@H]1OC(C)=O`, 121%.
For the molecule `COC(=O)Nc1nc2ccc(C(=O)c3ccccc3N(C)C3COC3)cc2[nH]1`, the growth was 35.6%.
